In article PMC5540273 (PLoS ONE, 2017):

Legend:
Details in all cases: concentration: 1 μM, replicates: in singlicate; n = 1
PAK4 = system: PAK4
PAK6 = system: PAK6
PAK7 = system: PAK7
PCTK1 = system: T1, PCTK1
T1 construct: gene CDK16

PCTK2 = system: T2, PCTK2
T2 construct: gene CDK17

PCTK3 = system: T3, PCTK3
T3 construct: gene CDK18

PDGFRA = system: PDGFRA
PDGFRB = system: PDGFRB
PDPK1 = system: PDPK1
PFTAIRE2 = system: PFTAIRE2
PFTK1 = system: T4, PFTK1
T4 construct: gene CDK14

PHKG1 = system: PHKG1
PHKG2 = system: PHKG2
PIK3C2B = system: PIK3C2B
PIK3C2G = system: PIK3C2G
PIK3CA = system: PIK3CA
PIK3CB = system: PIK3CB
PIK3CD = system: PIK3CD
PIK3CG = system: PIK3CG
PIK4CB = system: T5, PIK4CB
T5 construct: gene PI4KB
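Also: KINOMEscan kinase panel screen.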

Compound | %Inh (PAK4) [%] | %Inh (PAK6) [%] | %Inh (PAK7) [%] | %Inh (PCTK1) [%] | %Inh (PCTK2) [%] | %Inh (PCTK3) [%] | %Inh (PDGFRA) [%] | %Inh (PDGFRB) [%] | %Inh (PDPK1) [%] | %Inh (PFTAIRE2) [%] | %Inh (PFTK1) [%] | %Inh (PHKG1) [%] | %Inh (PHKG2) [%] | %Inh (PIK3C2B) [%] | %Inh (PIK3C2G) [%] | %Inh (PIK3CA) [%] | %Inh (PIK3CB) [%] | %Inh (PIK3CD) [%] | %Inh (PIK3CG) [%] | %Inh (PIK4CB) [%]
Cc1ccc(NC(=O)c2ccnc(N3CCN(C)CC3)c2)cc1-c1ccc(C(=O)NCC2CC2)cc1 [GW775604] | 0 | 0 | 0 | 0 | 0 | 0 | 0 | 93.4 | 0 | 1 | 0 | 0 | 0 | 0 | 0 | 0 | 0 | 0 | 0 | 0
Cc1cn2c(=O)cc(N3CCOCC3)nc2n1Cc1cccc(Cl)c1Cl [GSK2334006] | 0 | 2 | 0 | 5 | 9 | 13 | 0 | 31 | 25 | 22 | 0 | 14 | 14 | 36 | 1 | 3 | 88 | 100 | 22 | 0
Cc1cccc(Cn2ccn3c(=O)cc(N4CCOCC4)nc23)c1 [GSK2297542] | 25 | 53 | 22 | 6 | 16 | 19 | 0 | 40 | 11 | 27 | 15 | 1 | 8 | 4 | 0 | 12 | 100 | 52 | 10 | 0
N#Cc1c(N2CCOCC2)sc(-c2ccn[nH]2)c1-c1ccc(Cl)cc1 | 15 | 29 | 0 | 0 | 0 | 7 | 3 | 12 | 0 | 0 | 19 | 9 | 0 | 31 | 37 | 90 | 97 | 46 | 20 | 16
O=C1NC(=O)C(N2CCc3ccccc32)=C1c1cccc(Cl)c1 [SB-408010] | 13 | 13 | 6 | 0 | 0 | 16 | 9 | 5 | 0 | 0 | 5 | 0 | 0 | 0 | 0 | 0 | 33 | 9 | 0 | 5
CN(C(=O)c1ccc(-c2cc(-c3c[nH]nc3-c3ccccn3)ccn2)cc1)C1CCOCC1 [GW810083] | 28 | 0 | 16 | 0 | 0 | 0 | 4 | 0 | 0 | 29 | 0 | 1 | 12 | 0 | 10 | 0 | 0 | 1 | 32 | 40
Cl.Nc1ncnc2occ(-c3ccc(NC(=O)Nc4cc(C(F)(F)F)ccc4F)cc3)c12 [SB-707548] | 9 | 6 | 26 | 11 | 80 | 67 | 99.8 | 100 | 33 | 68 | 79 | 0 | 8 | 0 | 23 | 0 | 8 | 27 | 6 | 0
Cc1nnc(-c2ccc3occ(-c4ccc(C(C)O)cc4)c3c2)o1 (centres unmarked) | 10 | 11 | 1 | 18 | 11 | 1 | 0 | 8 | 0 | 0 | 1 | 9 | 16 | 18 | 23 | 9 | 18 | 0 | 25 | 0
O=c1cc(N2CCOCC2)nc2n(Cc3cccc(Cl)c3Cl)c(C3CC3)nn12 [GSK2358994] | 0 | 13 | 0 | 0 | 0 | 3 | 0 | 2 | 14 | 0 | 0 | 8 | 0 | 70 | 64 | 8 | 100 | 82 | 45 | 0
COc1ccc(COc2cc(-n3cnc4ccccc43)sc2C(N)=O)cc1 [GSK1024304] | 0 | 0 | 5 | 0 | 0 | 11 | 0 | 31 | 3 | 17 | 0 | 0 | 0 | 0 | 0 | 0 | 100 | 0 | 0 | 0
CC(C)(C)n1cnc2c(N)ncnc21 [SKF-97359] | 21 | 0 | 6 | 0 | 0 | 0 | 0 | 0 | 0 | 8 | 0 | 14 | 24 | 0 | 0 | 0 | 0 | 0 | 0 | 25
c1ccc(-c2n[nH]cc2-c2ccnc3ccccc23)nc1 [GW271431] | 0 | 11 | 8 | 0 | 0 | 20 | 0 | 20 | 0 | 36 | 25 | 0 | 0 | 0 | 0 | 0 | 0 | 5 | 0 | 0
Nc1nc(-c2ccc3c(N)n[nH]c3c2)cc(N2CCCC2)n1 [GSK2227430] | 0 | 0 | 5 | 0 | 0 | 0 | 0 | 18 | 67 | 6 | 0 | 0 | 0 | 0 | 0 | 0 | 0 | 0 | 0 | 14
CNc1ncnc2[nH]ncc12 [SKF-18355] | 0 | 0 | 0 | 0 | 0 | 0 | 0 | 0 | 0 | 12 | 0 | 0 | 0 | 3 | 0 | 1 | 0 | 0 | 5 | 17
CN(C1=C(c2ccccc2)C(=O)NC1=O)c1ccccc1 [SB-334860] | 5 | 0 | 18 | 5 | 8 | 11 | 0 | 19 | 5 | 27 | 21 | 0 | 0 | 0 | 3 | 0 | 25 | 7 | 10 | 13
CSc1ccc(-c2cc3ncnc(SCC(=O)O)c3s2)cc1 | 0 | 0 | 8 | 0 | 0 | 6 | 15 | 50 | 10 | 12 | 3 | 0 | 0 | 0 | 0 | 0 | 0 | 8 | 2 | 0

Compound | %Inh (PAK4) [%] | %Inh (PAK6) [%] | %Inh (PAK7) [%] | %Inh (PCTK1) [%] | %Inh (PCTK2) [%] | %Inh (PCTK3) [%] | %Inh (PDGFRA) [%] | %Inh (PDGFRB) [%] | %Inh (PDPK1) [%] | %Inh (PFTAIRE2) [%] | %Inh (PFTK1) [%] | %Inh (PHKG1) [%] | %Inh (PHKG2) [%] | %Inh (PIK3C2B) [%] | %Inh (PIK3C2G) [%] | %Inh (PIK3CA) [%] | %Inh (PIK3CB) [%] | %Inh (PIK3CD) [%] | %Inh (PIK3CG) [%] | %Inh (PIK4CB) [%]
Cc1c2ccc(N(C)c3ccnc(Nc4cccc(S(N)(=O)=O)c4)n3)cc2nn1Cc1ccccc1.Cl.Cl [GW787226] | 0 | 0 | 10 | 0 | 0 | 4 | 99.7 | 100 | 0 | 0 | 27 | 0 | 0 | 5 | 0 | 0 | 0 | 0 | 0 | 0
CCc1ccnc(/C=C/c2n[nH]c3cc(Sc4ccccc4C(=O)NC)ccc23)c1 | 3 | 0 | 0 | 10 | 0 | 2 | 99.8 | 100 | 0 | 0 | 8 | 17 | 6 | 0 | 0 | 0 | 0 | 10 | 0 | 0
COc1ccc(Nc2nccc(N3CCC(NC(=O)Nc4cccc(C(C)=O)c4)C3)n2)cc1 (centres unmarked) [GSK1379731] | 0 | 13 | 0 | 9 | 0 | 18 | 0 | 38 | 7 | 9 | 3 | 0 | 0 | 0 | 0 | 0 | 0 | 0 | 0 | 0
NS(=O)(=O)c1cccc(-c2ccc3ncc(N4CCOCC4)nc3c2)c1 [GSK1535721] | 5 | 0 | 26 | 0 | 18 | 0 | 21 | 21 | 0 | 5 | 24 | 0 | 41 | 0 | 14 | 13 | 12 | 34 | 29 | 81
CC(C)Oc1ccc2c(-c3ccnc(Nc4ccc(N5CCN(C)CC5)cc4)n3)cnn2n1 [GW696155] | 47 | 56 | 44 | 99.3 | 93.5 | 60 | 55 | 97.2 | 27 | 34 | 55 | 51 | 84 | 0 | 0 | 0 | 21 | 45 | 30 | 33
Cn1ccc2ncnc(Oc3ccc(NC(=O)Nc4ccncc4)c(Cl)c3)c21 | 3 | 1 | 0 | 0 | 0 | 0 | 27 | 16 | 36 | 0 | 0 | 0 | 5 | 16 | 43 | 11 | 0 | 26 | 26 | 0
NCC(NC(=O)c1cc(-c2cn[nH]c2)c(-c2ccnc3[nH]ccc23)s1)c1ccccc1.O=C(O)C(F)(F)F.O=C(O)C(F)(F)F (centres unmarked) [GSK1325775] | 50 | 74 | 74 | 15 | 9 | 0 | 26 | 61 | 0 | 17 | 21 | 18 | 26 | 0 | 0 | 0 | 0 | 24 | 3 | 26
COCCNC(=O)c1ccc(-c2cc(C(=O)NC3CC3)cc(F)c2C)cc1 [GW868318] | 20 | 18 | 24 | 8 | 0 | 20 | 32 | 51 | 8 | 0 | 18 | 6 | 0 | 0 | 38 | 28 | 49 | 42 | 29 | 40
CN1c2ccc(NCc3ccc(F)cc3)cc2-c2c(cnn2C)S1(=O)=O | 0 | 0 | 0 | 0 | 0 | 0 | 0 | 0 | 0 | 0 | 0 | 0 | 0 | 0 | 0 | 0 | 0 | 0 | 0 | 0
Nc1nccc(-c2c(-c3ccc(F)cc3)ncn2C2CCN(CC(F)(F)F)CC2)n1 [SB-236560] | 16 | 0 | 0 | 1 | 0 | 0 | 3 | 0 | 0 | 23 | 0 | 0 | 0 | 5 | 53 | 0 | 18 | 0 | 66 | 46
CC(=O)Nc1ccc(COc2ccc(Nc3ccnc4cc(-c5ccccn5)ccc34)cc2)cc1.Cl [GW440148] | 0 | 13 | 15 | 1 | 17 | 18 | 99.1 | 100 | 0 | 26 | 25 | 0 | 0 | 0 | 0 | 2 | 100 | 7 | 14 | 16
O=C1Cc2cc(Nc3nc(NCc4cccc(S(=O)(=O)C(F)(F)F)c4)ncc3C(F)(F)F)ccc2N1 | 100 | 0 | 0 | 19 | 0 | 1 | 0 | 16 | 0 | 0 | 0 | 3 | 0 | 0 | 0 | 0 | 0 | 13 | 8 | 4
C[C@@H](Oc1cc(-n2cnc3ccc(NC(=O)NC(C)(C)C)cc32)sc1C(N)=O)c1ccccc1Cl [GSK346294] | 0 | 2 | 29 | 0 | 9 | 14 | 4 | 22 | 0 | 11 | 24 | 0 | 13 | 0 | 0 | 3 | 5 | 0 | 6 | 0
CN1c2ccc(CNc3ccc(F)cc3)cc2-c2c(cnn2C)S1(=O)=O | 0 | 0 | 0 | 0 | 0 | 0 | 0 | 0 | 12 | 0 | 0 | 0 | 0 | 19 | 41 | 0 | 0 | 0 | 0 | 0
COc1cc2ncn(-c3cc(OCc4sccc4Cl)c(C(N)=O)s3)c2cc1OC [GSK448459] | 0 | 6 | 0 | 4 | 0 | 13 | 25 | 76 | 0 | 0 | 12 | 0 | 0 | 15 | 0 | 0 | 0 | 30 | 35 | 0
